Among the data in PubChem BioAssay (Tox21) are Potency values, retold here.

Each structure is given as a SMILES string. Results filed as inconclusive are left out. Entries that show only a call come without a potency. Active and inactive are the calls of the source. Calls follow the shape of the full dose curve.

Chain of D(2) dopamine receptor (Homo sapiens) (P14416 whole entry, looked up): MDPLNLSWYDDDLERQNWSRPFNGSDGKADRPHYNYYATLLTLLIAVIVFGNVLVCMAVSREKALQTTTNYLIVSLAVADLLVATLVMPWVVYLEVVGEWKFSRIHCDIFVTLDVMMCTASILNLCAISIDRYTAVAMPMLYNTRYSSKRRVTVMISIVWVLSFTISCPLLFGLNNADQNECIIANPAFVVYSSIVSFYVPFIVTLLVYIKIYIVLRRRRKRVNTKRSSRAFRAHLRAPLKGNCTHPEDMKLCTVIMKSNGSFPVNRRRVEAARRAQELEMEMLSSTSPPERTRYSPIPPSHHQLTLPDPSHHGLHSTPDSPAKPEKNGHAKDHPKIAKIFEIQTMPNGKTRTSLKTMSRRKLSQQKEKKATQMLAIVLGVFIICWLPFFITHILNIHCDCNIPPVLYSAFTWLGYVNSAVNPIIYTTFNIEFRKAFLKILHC

This test deals with D(2) dopamine receptor (Homo sapiens) (UniProt P14416). Put plainly: Dopamine D2 receptor (DRD2) small molecule agonists, cell-based qHTS assay (AID 1963594). Also: nearly all actives have a fitted effect of over 35% in size. Conditions: HEK293-DRD2 cAMP HTRF, agonist mode, 30 min; series mostly up to 92.4 µM. The source says:
National Center for Advancing Translational Sciences [NCATS]
Division of Preclinical Innovation [DPI]
U.S. Environmental Protection Agency [EPA]
National Institutes of Environmental Health Sciences [NIEHS]
National Toxicology Program [NTP]
U.S. Food and Drug Administration [FDA]
DRD2 is the D2 subtype of the dopamine receptor, which is coupled to Gi subtype of G protein-coupled receptor. This G protein-coupled receptor inhibits adenylyl cyclase activity. The DRD2-HEK293 cell line stably expressing D2 dopamine receptor can be used for screening agonists and antagonists of interactions between D2 and its ligands. The Hek293-DRD2 cAMP assay is based on HTRF technology. It measures changes of cAMP accumulation in response to Gi coupled GPCR activation or inhibition.
Tox21 Assay Protocol Summary:
DRD2-Hek293 cells were dispensed at 600 cells/3uL/well in 1536-well white plates using a Multidrop Dispenser. After the assay plates were incubated at a 37 C/5% CO2 incubator for 24 h, 1 uL of Ro20-1724 at final concentration of 0.1 mM was transferred to the assay plate by a Flying Reagent Dispenser. Following Ro20-1724 addition, 23 nL of compound dissolved in DMSO, positive controls or DMSO only was added to the assay plates via Wako pintool station. The assay plates were incubated at room temperature for 10 min. Next, 1 uL of NKH477 at 200nM was added into the plates. After the assay plates were incubated at room temperature for an additional 30 min, 2.5 ul/well of cAMP-d2 and 2.5 ul/well of anti-cAMP-cryptate were added respectively into the assay plates using a Flying Reagent Dispenser. The plates were incubated at room temperature for 1 h. The fluorescence intensity in the plates was measured at 340 nm excitation and 665 & 620 nm emission by an Envision plate reader.
On the technique in general: In qHTS, concentration-response curves come from the screen itself.
Regarding `CCCCCCCCCC`, the Potency result is “inactive”.
`COC(=O)c1cccnc1`: the Potency entry was “inactive”.
With `O=C(O)CS`, the Potency result was “inactive”.
Take `Nc1ccc(C(=O)O)cc1`: the Potency entry is “inactive”.
Regarding `Brc1cc(Oc2cc(Br)c(Br)c(Br)c2Br)c(Br)c(Br)c1Br`, the Potency result is “inactive”.
Turning to `NC(=O)OCC(COC(N)=O)c1ccccc1`, the Potency entry was “inactive”.
As for `O=C(c1cc(O)c(O)c(O)c1)c1ccc(O)c(O)c1O`, the Potency result was “inactive”.
As for `CC(=O)CC(c1ccccc1)c1c(O)c2ccccc2oc1=O` (stereo not given), the Potency result was “inactive”.
Turning to `O=C(O)CCCCCCCC(=O)O`, the Potency entry was “inactive”.
Regarding `CC(C)C(=O)Nc1ccc([N+](=O)[O-])c(C(F)(F)F)c1`, the Potency result was “inactive”.
Consider `OC1C(O)C(O)C(O)C(O)C1O` (stereo not given), for which the Potency entry is “inactive”.
For the molecule `CCC(=O)OC/C=C/c1ccccc1`, the Potency result is “inactive”.
For the molecule `CCCCCCCCCCCCCC[N+](C)(C)C`, the Potency entry was “inactive”.
For `CCCCCCCCCCCCCCCO` the value was “inactive”; for `O=C(C1CCCCC1)N1CC(=O)N2CCc3ccccc3C2C1` (stereo not given), “inactive”.
Regarding `Nc1ccc(Cl)cc1Cl`, the Potency entry was “inactive”.
As for `O=S1(=O)CCCO1`, the Potency entry is “inactive”.
For `O=c1[nH]cnc2c1ncn2[C@H]1CC[C@@H](CO)O1` the value was “inactive”.
For `Cc1cc(Cc2ccc(N)c(C)c2)ccc1N`, the Potency result was “inactive”.
For `c1ccc2[nH]c(-c3cscn3)nc2c1` the value was “inactive”.
In the case of `c1ccc2c(c1)Cc1ccccc1-2`, the Potency result is “inactive”.
For `CC1=CC(=O)CC(C)(C)C1`, the Potency result is “inactive”.
As for `ClC/C=C/CCl`, the entry is “inactive”; as for `COC(=O)CCCCC(=O)OC`, “inactive”; as for `CCCCC(=O)O`, “inactive”.
As to `CCCCC(CC)C(=O)O` (stereo not given), the Potency result is “inactive”.
Regarding `CCCCCCCCCCCC[N+](C)(C)C`, the Potency result is “inactive”.
For `CC(=O)CC(=O)N(C)C` the value was “inactive”.
In the case of `CC1(C)[C@@H]2CC[C@@]1(C)C(=O)C2`, the Potency entry was “inactive”.
For the molecule `CCCCCCCCCCCCOC(=O)c1cc(O)c(O)c(O)c1`, the Potency entry is “inactive”.
For `CCC(O)OCCCOC` (stereo not given) the value was “inactive”.
As for `CC(=O)C(C)C`, the Potency entry was “inactive”.
For the molecule `O=c1cc[nH]c(=S)[nH]1`, the Potency entry is “inactive”.
As for `Cc1ccc(C(C)C)cc1`, the entry is “inactive”; as for `O=C(c1ccccc1)c1ccc(O)c(O)c1O`, “inactive”.
As for `Oc1ccc(Cc2ccccc2O)cc1`, the entry is “inactive”.
For `OCCOCCOCCO` the value was “inactive”; for `O=C(O)c1ccccc1C(=O)O`, “inactive”.
Regarding `CC(=O)CCc1ccccc1`, the Potency entry was “inactive”.
In the case of `O=C=NCCCCCCN=C=O`, the Potency entry is “inactive”.
